Assay results: the supplement of paper PMC10849652
Targets with a hit are over-represented here; the source holds about 8,800 in all. About 0.5% of all pairs of compound and target were hits.

UniProt Q15059, sequence (Q15059 whole entry, looked up): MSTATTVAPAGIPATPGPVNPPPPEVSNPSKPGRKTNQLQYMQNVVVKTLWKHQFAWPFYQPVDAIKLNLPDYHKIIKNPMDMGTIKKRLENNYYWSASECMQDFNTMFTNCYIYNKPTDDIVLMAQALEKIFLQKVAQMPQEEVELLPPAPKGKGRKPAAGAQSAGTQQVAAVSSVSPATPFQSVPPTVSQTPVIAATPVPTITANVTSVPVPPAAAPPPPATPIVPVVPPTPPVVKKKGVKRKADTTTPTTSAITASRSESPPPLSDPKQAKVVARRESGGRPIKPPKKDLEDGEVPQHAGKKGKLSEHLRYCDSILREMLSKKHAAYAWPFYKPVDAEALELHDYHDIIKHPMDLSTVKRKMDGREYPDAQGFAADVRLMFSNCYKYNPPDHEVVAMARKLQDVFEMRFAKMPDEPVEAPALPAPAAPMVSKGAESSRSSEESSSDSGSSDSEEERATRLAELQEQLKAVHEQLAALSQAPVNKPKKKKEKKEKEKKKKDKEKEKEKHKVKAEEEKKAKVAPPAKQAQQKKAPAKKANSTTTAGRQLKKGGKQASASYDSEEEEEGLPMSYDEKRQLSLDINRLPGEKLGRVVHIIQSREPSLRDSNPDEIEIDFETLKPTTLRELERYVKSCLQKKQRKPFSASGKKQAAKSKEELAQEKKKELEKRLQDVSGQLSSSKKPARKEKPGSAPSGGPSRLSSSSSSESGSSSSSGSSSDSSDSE
UniProt P24863, sequence (P24863 whole entry, looked up): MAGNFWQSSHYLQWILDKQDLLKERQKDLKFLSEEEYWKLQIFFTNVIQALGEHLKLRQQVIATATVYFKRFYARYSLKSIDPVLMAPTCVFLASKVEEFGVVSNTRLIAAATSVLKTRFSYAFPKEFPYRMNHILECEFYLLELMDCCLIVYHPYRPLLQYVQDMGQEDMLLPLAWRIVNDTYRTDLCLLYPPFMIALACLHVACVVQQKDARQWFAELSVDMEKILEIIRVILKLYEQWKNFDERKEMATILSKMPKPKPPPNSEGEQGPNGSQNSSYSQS
UniProt Q8N4J0, sequence (Q8N4J0 whole entry, looked up): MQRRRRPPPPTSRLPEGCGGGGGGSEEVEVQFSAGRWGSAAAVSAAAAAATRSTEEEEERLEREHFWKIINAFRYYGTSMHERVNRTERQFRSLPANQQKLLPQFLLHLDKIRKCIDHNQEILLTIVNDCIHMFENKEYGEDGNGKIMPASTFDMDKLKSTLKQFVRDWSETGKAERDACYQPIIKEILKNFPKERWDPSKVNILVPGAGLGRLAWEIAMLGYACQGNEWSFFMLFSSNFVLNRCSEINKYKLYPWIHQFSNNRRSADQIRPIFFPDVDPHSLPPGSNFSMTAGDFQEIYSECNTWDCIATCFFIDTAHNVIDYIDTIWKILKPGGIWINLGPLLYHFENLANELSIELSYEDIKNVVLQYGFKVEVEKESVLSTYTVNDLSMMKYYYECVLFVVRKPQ
UniProt Q8N4Q1, sequence (Q8N4Q1 whole entry, looked up): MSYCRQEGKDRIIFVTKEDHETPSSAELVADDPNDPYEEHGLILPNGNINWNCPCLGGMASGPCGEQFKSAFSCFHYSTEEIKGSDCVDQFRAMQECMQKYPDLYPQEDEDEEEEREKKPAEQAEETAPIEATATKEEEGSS
UniProt Q00535, sequence (Q00535 whole entry, looked up): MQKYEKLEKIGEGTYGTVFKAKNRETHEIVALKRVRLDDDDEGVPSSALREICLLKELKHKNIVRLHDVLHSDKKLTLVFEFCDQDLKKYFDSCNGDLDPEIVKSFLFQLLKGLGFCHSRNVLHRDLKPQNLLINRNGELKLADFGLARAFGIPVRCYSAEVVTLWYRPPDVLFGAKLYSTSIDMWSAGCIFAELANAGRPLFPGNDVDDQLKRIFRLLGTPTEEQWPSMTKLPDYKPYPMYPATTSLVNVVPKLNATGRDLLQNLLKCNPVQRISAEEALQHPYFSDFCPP
UniProt P11274, sequence (P11274 whole entry, looked up): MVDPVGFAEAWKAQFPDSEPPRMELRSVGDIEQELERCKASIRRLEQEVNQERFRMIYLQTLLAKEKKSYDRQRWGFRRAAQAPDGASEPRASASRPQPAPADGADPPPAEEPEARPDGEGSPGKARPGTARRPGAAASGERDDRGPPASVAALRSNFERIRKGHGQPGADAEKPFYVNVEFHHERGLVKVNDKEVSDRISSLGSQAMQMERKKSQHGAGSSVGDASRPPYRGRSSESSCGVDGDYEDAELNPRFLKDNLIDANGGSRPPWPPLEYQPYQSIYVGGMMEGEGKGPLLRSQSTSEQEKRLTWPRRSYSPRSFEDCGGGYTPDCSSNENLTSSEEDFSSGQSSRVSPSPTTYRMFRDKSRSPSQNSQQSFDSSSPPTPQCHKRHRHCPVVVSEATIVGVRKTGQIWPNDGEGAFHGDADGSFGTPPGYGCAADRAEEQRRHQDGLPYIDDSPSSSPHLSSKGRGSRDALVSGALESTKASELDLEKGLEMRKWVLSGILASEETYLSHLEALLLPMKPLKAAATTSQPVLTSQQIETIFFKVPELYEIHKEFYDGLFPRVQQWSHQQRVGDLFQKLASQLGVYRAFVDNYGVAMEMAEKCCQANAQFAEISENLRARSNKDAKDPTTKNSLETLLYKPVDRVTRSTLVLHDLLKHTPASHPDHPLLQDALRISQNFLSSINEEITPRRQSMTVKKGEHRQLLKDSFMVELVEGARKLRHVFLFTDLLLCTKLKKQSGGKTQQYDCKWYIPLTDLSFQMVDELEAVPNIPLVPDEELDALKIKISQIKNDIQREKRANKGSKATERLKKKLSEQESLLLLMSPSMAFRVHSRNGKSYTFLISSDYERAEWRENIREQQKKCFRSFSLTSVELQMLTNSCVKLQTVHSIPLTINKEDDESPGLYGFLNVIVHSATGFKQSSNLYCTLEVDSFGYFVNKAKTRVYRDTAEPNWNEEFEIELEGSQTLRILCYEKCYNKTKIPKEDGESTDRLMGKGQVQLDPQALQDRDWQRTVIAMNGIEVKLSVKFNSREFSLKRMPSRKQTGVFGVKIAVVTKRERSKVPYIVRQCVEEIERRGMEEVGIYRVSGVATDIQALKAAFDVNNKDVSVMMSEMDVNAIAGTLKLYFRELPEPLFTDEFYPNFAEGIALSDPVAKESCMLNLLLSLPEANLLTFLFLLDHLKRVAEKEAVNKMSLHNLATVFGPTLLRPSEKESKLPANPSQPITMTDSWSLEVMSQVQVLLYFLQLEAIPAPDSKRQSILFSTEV
UniProt O95674, sequence (O95674 whole entry, looked up): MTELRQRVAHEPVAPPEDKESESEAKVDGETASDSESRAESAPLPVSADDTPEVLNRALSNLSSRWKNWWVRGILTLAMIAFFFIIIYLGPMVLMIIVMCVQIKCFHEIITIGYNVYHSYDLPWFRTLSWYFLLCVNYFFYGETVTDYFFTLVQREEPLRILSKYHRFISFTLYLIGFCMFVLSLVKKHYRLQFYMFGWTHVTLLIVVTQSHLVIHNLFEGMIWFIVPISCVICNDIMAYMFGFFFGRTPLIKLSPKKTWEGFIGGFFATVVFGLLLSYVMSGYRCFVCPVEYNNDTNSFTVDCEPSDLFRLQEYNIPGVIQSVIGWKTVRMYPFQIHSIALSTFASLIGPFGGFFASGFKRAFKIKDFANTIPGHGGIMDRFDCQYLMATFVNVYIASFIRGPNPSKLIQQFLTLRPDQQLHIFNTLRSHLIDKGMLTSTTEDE
UniProt O95260, sequence (O95260 whole entry, looked up): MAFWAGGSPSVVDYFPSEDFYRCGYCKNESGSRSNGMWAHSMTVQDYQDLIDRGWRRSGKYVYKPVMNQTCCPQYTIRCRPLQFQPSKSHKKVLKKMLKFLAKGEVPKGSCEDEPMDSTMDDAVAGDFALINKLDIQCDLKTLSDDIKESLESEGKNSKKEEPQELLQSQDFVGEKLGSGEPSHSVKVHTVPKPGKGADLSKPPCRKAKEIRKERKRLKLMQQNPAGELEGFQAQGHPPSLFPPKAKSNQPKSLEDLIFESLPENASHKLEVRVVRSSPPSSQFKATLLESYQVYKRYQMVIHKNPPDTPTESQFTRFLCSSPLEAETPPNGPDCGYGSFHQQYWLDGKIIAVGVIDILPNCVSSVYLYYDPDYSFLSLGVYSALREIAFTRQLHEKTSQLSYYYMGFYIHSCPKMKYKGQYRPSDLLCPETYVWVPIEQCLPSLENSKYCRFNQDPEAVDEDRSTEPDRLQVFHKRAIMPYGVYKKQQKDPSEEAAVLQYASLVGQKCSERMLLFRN
UniProt O75909, sequence (O75909 whole entry, looked up): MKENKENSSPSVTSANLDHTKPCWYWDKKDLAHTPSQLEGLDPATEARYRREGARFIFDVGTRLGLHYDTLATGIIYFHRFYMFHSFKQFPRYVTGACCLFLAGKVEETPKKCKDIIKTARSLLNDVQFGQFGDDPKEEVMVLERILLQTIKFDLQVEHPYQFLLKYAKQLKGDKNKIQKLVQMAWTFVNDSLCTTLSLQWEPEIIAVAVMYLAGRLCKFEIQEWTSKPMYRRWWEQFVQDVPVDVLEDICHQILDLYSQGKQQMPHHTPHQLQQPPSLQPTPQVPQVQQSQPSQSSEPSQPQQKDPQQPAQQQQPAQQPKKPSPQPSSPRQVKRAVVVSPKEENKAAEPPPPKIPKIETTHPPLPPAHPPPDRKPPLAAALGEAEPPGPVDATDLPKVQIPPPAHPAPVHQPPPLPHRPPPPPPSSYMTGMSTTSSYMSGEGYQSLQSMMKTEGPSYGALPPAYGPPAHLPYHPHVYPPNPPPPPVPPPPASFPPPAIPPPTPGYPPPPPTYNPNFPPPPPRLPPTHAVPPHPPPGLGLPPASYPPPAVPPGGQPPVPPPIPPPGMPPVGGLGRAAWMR
UniProt P06493, sequence (P06493 whole entry, looked up): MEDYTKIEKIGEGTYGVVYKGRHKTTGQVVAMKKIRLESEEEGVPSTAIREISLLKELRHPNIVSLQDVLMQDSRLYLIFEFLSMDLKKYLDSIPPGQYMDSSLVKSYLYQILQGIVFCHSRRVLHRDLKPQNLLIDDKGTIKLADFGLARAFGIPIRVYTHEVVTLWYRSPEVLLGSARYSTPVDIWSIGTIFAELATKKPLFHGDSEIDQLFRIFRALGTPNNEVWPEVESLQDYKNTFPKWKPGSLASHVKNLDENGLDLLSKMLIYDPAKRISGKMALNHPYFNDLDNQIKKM

These targets were tested with Cc1ccc(NC(=O)c2ccc(CN3CC[C@H](N(C)C)C3)c(C(F)(F)F)c2)cc1Nc1nccc(-c2cncnc2)n1 [bafetinib] (assay: log2 fold change, soluble protein after heating vs DMSO (PISA); higher = thermal stabilisation; K562 lysate, 10 uM; active = over 0.2 and 3.5 SD of the protein, either way, in both replicates (recomputed)).
How it was run: (§1)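 Dounce homogenisation of K562 pellets in PBS pH 7.4 with 1 mM MgCl2 produced a crude extract, used at 1 mg/mL protein. Exposure to 10 μM compound lasted 30 min, and aliquots were then heated for 3 min across 48°C-58°C, pooled and brought to 0.5% NP-40 at 4°C. The supernatant after 21,000xg for 90 min was quantified by TMTpro 16plex LC-MS/MS with channel sums equalised. Duplicate values are given as log-two fold change in thermal stability relative to solvent controls.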
For CCAR2 (UniProt Q8N163), the log2 fold change was -0.011 (inactive). In the case of CDK1 (UniProt P06493), the log2 fold change is reported as -0.016 (inactive). In the case of ATE1 isoform 2 (UniProt O95260), the log2 fold change is reported as -0.093 (inactive). CCDC22 (UniProt O60826) was tested, and the log2 fold change was -0.035 (inactive). ATXN2 (UniProt F8WB05) was tested, and the log2 fold change was 0.045 (inactive). With CHAF1A (UniProt Q13111) the log2 fold change was -0.075 (inactive). C2CD5 isoform 3 (UniProt Q86YS7) was tested, and the log2 fold change was -0.056 (inactive). In the case of CARNMT1 (UniProt Q8N4J0), the log2 fold change is reported as -0.078 (inactive). In the case of CCNC (UniProt P24863), the log2 fold change is reported as -0.123 (inactive). With BCR (UniProt P11274) the log2 fold change was 0.019 (inactive). With CDC16 (UniProt Q13042) the log2 fold change was -0.039 (inactive). CHCHD4 isoform 2 (UniProt Q8N4Q1) was tested, and the log2 fold change was -0.029 (inactive). BTAF1 (UniProt O14981) was tested, and the log2 fold change was -0.056 (inactive). CEP120 (UniProt Q8N960) was tested, and the log2 fold change was -0.257 (inactive). For CHD4 isoform 2 (UniProt Q14839), the log2 fold change was -0.05 (inactive). For ATP11A (UniProt P98196), the log2 fold change was -0.05 (inactive). With BRD3 (UniProt Q15059) the log2 fold change was -0.016 (inactive). ATG4B (UniProt Q9Y4P1) was tested, and the log2 fold change was -0.008 (inactive). With BORCS5 (UniProt Q969J3) the log2 fold change was -0.042 (inactive). CCPG1 isoform 5 (UniProt Q9ULG6) was tested, and the log2 fold change was 0.035 (inactive). In the case of ATP13A1 (UniProt Q9HD20), the log2 fold change is reported as -0.033 (inactive). For BUB1B isoform 3 (UniProt O60566), the log2 fold change was -0.029 (inactive). In the case of CDK5 (UniProt Q00535), the log2 fold change is reported as -0.008 (inactive). In the case of CDAN1 (UniProt Q8IWY9), the log2 fold change is reported as -0.056 (inactive). For CCNB1 (UniProt P14635), the log2 fold change was -0.004 (inactive). CDC7 (UniProt O00311) was tested, and the log2 fold change was 0.009 (inactive). With CCDC186 (UniProt Q7Z3E2) the log2 fold change was -0.047 (inactive). ATG13 isoform 2 (UniProt O75143) was tested, and the log2 fold change was -0.123 (inactive). For CCDC32 isoform 2 (UniProt Q9BV29), the log2 fold change was -0.087 (inactive). In the case of CAPNS1 (UniProt P04632), the log2 fold change is reported as 0.016 (inactive). In the case of CDK5RAP3 isoform 4 (UniProt Q96JB5), the log2 fold change is reported as -0.02 (inactive). For CAMK1 (UniProt Q14012), the log2 fold change was -0.047 (inactive). In the case of CDS2 (UniProt O95674), the log2 fold change is reported as 0.006 (inactive). For CALB2 (UniProt P22676), the log2 fold change was 0.082 (inactive). With BCKDK (UniProt O14874) the log2 fold change was 0.012 (inactive). In the case of CARS isoform 3 (UniProt P49589), the log2 fold change is reported as -0.008 (inactive). For CCNK isoform 4 (UniProt O75909), the log2 fold change was -0.051 (inactive). With CARD11 (UniProt Q9BXL7) the log2 fold change was -0.059 (inactive). In the case of CANX isoform 2 (UniProt P27824), the log2 fold change is reported as 0.017 (inactive). For BNIP1 (UniProt Q12981), the log2 fold change was -0.019 (inactive).

Each target was assayed with Cc1cccc(CC(=O)N2CCc3c2ccc(-c2cn(C)c4ncnc(N)c24)c3F)n1 in the same assay as above.
How it was run: as §1
CCAR2 (UniProt Q8N163) was tested, and the log2 fold change was 0.06 (inactive). For CDK1 (UniProt P06493), the log2 fold change was -0.022 (inactive). With ATE1 isoform 2 (UniProt O95260) the log2 fold change was 0.029 (inactive). With CCDC22 (UniProt O60826) the log2 fold change was -0.005 (inactive). With ATXN2 (UniProt F8WB05) the log2 fold change was 0.001 (inactive). For CHAF1A (UniProt Q13111), the log2 fold change was -0.005 (inactive). In the case of C2CD5 isoform 3 (UniProt Q86YS7), the log2 fold change is reported as 0.28 (active). In the case of CARNMT1 (UniProt Q8N4J0), the log2 fold change is reported as 0.181 (inactive). CCNC (UniProt P24863) was tested, and the log2 fold change was 0.015 (inactive). For BCR (UniProt P11274), the log2 fold change was 0.1 (inactive). For CDC16 (UniProt Q13042), the log2 fold change was -0.057 (inactive). CHCHD4 isoform 2 (UniProt Q8N4Q1) was tested, and the log2 fold change was 0.198 (inactive). For BTAF1 (UniProt O14981), the log2 fold change was 0.093 (inactive). CEP120 (UniProt Q8N960) was tested, and the log2 fold change was 0.129 (inactive). With CHD4 isoform 2 (UniProt Q14839) the log2 fold change was 0.05 (inactive). For ATP11A (UniProt P98196), the log2 fold change was 0.1 (inactive). In the case of BRD3 (UniProt Q15059), the log2 fold change is reported as 0.154 (inactive). For ATG4B (UniProt Q9Y4P1), the log2 fold change was -0.059 (inactive). For BORCS5 (UniProt Q969J3), the log2 fold change was -0.006 (inactive). CCPG1 isoform 5 (UniProt Q9ULG6) was tested, and the log2 fold change was 0.108 (inactive). ATP13A1 (UniProt Q9HD20) was tested, and the log2 fold change was 0.043 (inactive). With BUB1B isoform 3 (UniProt O60566) the log2 fold change was 0.035 (inactive). In the case of CDK5 (UniProt Q00535), the log2 fold change is reported as -0.023 (inactive). For CDAN1 (UniProt Q8IWY9), the log2 fold change was 0.051 (inactive). With CCNB1 (UniProt P14635) the log2 fold change was 0.091 (inactive). CDC7 (UniProt O00311) was tested, and the log2 fold change was 0.087 (inactive). CCDC186 (UniProt Q7Z3E2) was tested, and the log2 fold change was -0.064 (inactive). In the case of ATG13 isoform 2 (UniProt O75143), the log2 fold change is reported as 0.137 (inactive). In the case of CCDC32 isoform 2 (UniProt Q9BV29), the log2 fold change is reported as 0.085 (inactive). CAPNS1 (UniProt P04632) was tested, and the log2 fold change was 0.005 (inactive). CDK5RAP3 isoform 4 (UniProt Q96JB5) was tested, and the log2 fold change was 0.211 (inactive). For CAMK1 (UniProt Q14012), the log2 fold change was 0.314 (active). For CDS2 (UniProt O95674), the log2 fold change was 0.019 (inactive). For CALB2 (UniProt P22676), the log2 fold change was -0.007 (inactive). For BCKDK (UniProt O14874), the log2 fold change was -0.003 (inactive). With CARS isoform 3 (UniProt P49589) the log2 fold change was -0.011 (inactive). CCNK isoform 4 (UniProt O75909) was tested, and the log2 fold change was 0.109 (inactive). CARD11 (UniProt Q9BXL7) was tested, and the log2 fold change was 0.038 (inactive). With CANX isoform 2 (UniProt P27824) the log2 fold change was 0.052 (inactive). In the case of BNIP1 (UniProt Q12981), the log2 fold change is reported as -0.17 (inactive).
